The list is not random: actives were taken first. Their share in the collection is about 13%.
HCMV antiviral: inhibitors of human cytomegalovirus; activity change, negative = inhibition, % at 57.5 µM; AID 1259415; 410,000 compounds, 4.5% hits; HFF cells, HCMV-luciferase reporter, 72 h; active compounds read low; in the data active means activity change below about -60%; inconclusive means no clear call, values can overlap the other calls; inactive means above about -39%
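Steps: HFFs plated, 16 h 37C; compounds added; HCMV-luciferase added to MOI 1 PFU/cell; 72 h 37C; OneGlo reagent, 5 min room temperature; luminescence read, normalized to controls.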
Pf growth 96h: P. falciparum growth inhibition at 96 hour, primary screen for plastid delayed-death inhibitors; Potency, µM (highest dose often 28.7 µM), most hits filed as inhibitors; AID 504834; P. falciparum luciferase reporter growth, 96 h; 320,000 compounds, 6.9% hits
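Cell-based qHTS: luciferase-tagged P. falciparum in erythrocytes (2% hematocrit, 0.05% parasitemia final) incubated with compounds for 96 hours, 37 C, 5% CO2; luciferase detection reagent then added and luminescence measured.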
HCV inhibitor: HCV inhibition; Huh7.5.1 HCVcc-Cre infection, luciferase reporter, 44 h; Potency, µM (series often up to 41.8 µM), usual class: inhibitors; 340,000 compounds, 3.4% hits
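After 44 h co-culture of compound, cells and HCVcc-Cre (~0.5 moi), substrate is added for 15 min at room temperature and luciferase measured over 15 sec. Cells were seeded at 1,000/well and pre-cultured 4 h.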
Pf growth 48h: inhibits P. falciparum growth in the first generation, 48 h; P. falciparum luciferase growth in erythrocytes, 48 h; Potency, µM (highest dose often 28.7 µM), usual class: inhibitors; 310,000 compounds, 5.9% hits; AID 504832
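In quantitative HTS format, infected erythrocytes bearing luciferase-reporter parasites were treated for a single generation at 37 C. Luminescence after adding detection reagent served as the growth measure.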
Large screens that a line does not name were inactive; ! = a repeat was not active. Unless noted, the call rests on the fitted dose curve; in most records, active means well fitted inhibition curve with a large enough effect; inconclusive means small, poorly fitted or top-dose-only effect, or another doubt; inactive means no such curve, though single readings can be large or run the other way.

CCCCCc1cc(O)c2c(c1)OC(C)(C)C1CC=C(C)CC21 (configuration not stated)	Pf growth 96h 3µM, Pf growth 48h 2.4µM (no result: HCMV antiviral, HCV inhibitor)
Cn1c(=O)c2c(nc(CN3CCN(C(=O)c4ccco4)CC3)n2CCCc2ccccc2)n(C)c1=O	Pf growth 96h 7.38µM (no result: Pf growth 48h)
Cc1c(CNC2CCCCCC2)c(C(=O)O)c(C)n1Cc1ccc(F)cc1Cl	none (no result: Pf growth 96h, HCV inhibitor, Pf growth 48h)
CCC1CCCCN1S(=O)(=O)c1ccc(N2CCCCS2(=O)=O)cc1 (configuration not stated)	none (no result: Pf growth 96h, HCV inhibitor, Pf growth 48h)
CCCCCc1cc(=O)oc2c(C(CCN3CCCCC3)c3ccc(OC)cc3)c(OC)cc(OC)c12 (configuration not stated)	Pf growth 96h 2.6µM, HCV inhibitor inconclusive, Pf growth 48h 3.3µM
CCc1ccc(-c2cc(C)no2)cc1S(=O)(=O)Nc1ccc(Cl)cc1	none (no result: Pf growth 96h, HCV inhibitor, Pf growth 48h)
CCc1nnc2c3ccccc3nc(Nc3ccc(C(C)=O)cc3)n12	none (no result: Pf growth 96h, HCV inhibitor, Pf growth 48h)
Cc1cc(C)c2nc(NCc3ccccc3O)sc2c1	HCMV antiviral -64.9, HCV inhibitor inconclusive
COc1ccc(-c2onc(C)c2C)cc1S(=O)(=O)NCc1ccco1	none (no result: Pf growth 96h, HCV inhibitor, Pf growth 48h)
Cc1cccc(S(=O)(=O)c2cn(C)c3cc(N4CCCCCC4)c(F)cc3c2=O)c1	none (no result: Pf growth 96h, HCV inhibitor, Pf growth 48h)
Cc1cc(/C=N/NC(=O)CC2(C)OCCO2)c(C)n1-c1cc(Cl)cc(Cl)c1	Pf growth 96h inconclusive, Pf growth 48h inconclusive
Cc1cccc(-n2c(C)c(-c3ccccc3)[nH]c2=S)c1	Pf growth 96h 9.3µM, HCV inhibitor inconclusive, Pf growth 48h inconclusive
COc1ccccc1-c1noc(-c2ccccc2C(=O)Nc2cccnc2)n1	HCV inhibitor 11µM (no result: Pf growth 96h)
COC(=O)C1CCCN1S(=O)(=O)c1ccc2ccccc2c1 (configuration not stated)	Pf growth 48h 10.4µM (no result: Pf growth 96h)
CCOC(=O)C1(Cc2ccccc2C(F)(F)F)CCN(C2CCN(C(C)=O)CC2)CC1	Pf growth 96h inconclusive, Pf growth 48h 9.3µM
CCOC(=O)C1CCCN(C(=O)c2ccc3[nH]c4c(c3c2)CC(C)CC4)C1 (configuration not stated)	Pf growth 96h inconclusive, Pf growth 48h 9.3µM
CC(C)(C)OC(=O)N[C@H](C(=O)OC(C)(C)C)c1ccc2c(c1)OCO2	Pf growth 96h inconclusive, Pf growth 48h 11.7µM
O=C(CSc1nnc(Cc2cccs2)n1CCc1ccccc1)N1CCCc2ccccc21	HCV inhibitor inconclusive, Pf growth 48h 9.28µM (no result: Pf growth 96h)
CCOC(=O)c1ccc(NC(=S)N(CCCN2CCCC(C)C2)Cc2ccco2)cc1 (configuration not stated)	Pf growth 96h inconclusive, HCV inhibitor 10µM, Pf growth 48h inconclusive
COc1cccc(COC(=O)C2CCN(S(=O)(=O)c3ccc(C)cc3)CC2)c1OC	Pf growth 48h inconclusive
O=C(NCc1ccccn1)C(=O)N/N=C/c1ccc2c(c1)OCO2	HCMV antiviral -90, Pf growth 96h 4.7µM
COCC1CN(CCc2ccc(F)cc2)S(=O)(=O)c2c(F)cccc2O1 (configuration not stated)	none (no result: Pf growth 96h, HCV inhibitor, Pf growth 48h)
CCOC(=O)c1c(-c2ccccc2)csc1NC(=O)c1nn(CC)cc1Br	HCV inhibitor inconclusive, Pf growth 48h 13µM (no result: Pf growth 96h)
Cc1ccccc1Nc1nc(N2CCOCC2)nc(N2CCOCC2)n1	HCMV antiviral active, Pf growth 48h inconclusive
Cc1cccc(NC(=O)C(=O)NCC(c2cccnc2)N2CCc3ccccc32)c1C (configuration not stated)	none (no result: Pf growth 96h, HCV inhibitor, Pf growth 48h)
CCOC(=O)N1CCN(S(=O)(=O)c2ccc(C)c([N+](=O)[O-])c2)CC1	HCMV antiviral -62
O=C(CSc1nnc(-c2ccc(F)cc2)o1)N1CCCc2ccccc21	none (no result: Pf growth 96h, HCV inhibitor, Pf growth 48h)
Cc1c(C(=O)N2CCC(C)CC2)c(S(=O)(=O)NCc2ccccc2)c(C)n1C	none (no result: Pf growth 96h, HCV inhibitor, Pf growth 48h)
Oc1ccccc1/C=N/Nc1ccnc(SCc2ccccc2)n1	Pf growth 96h 1.85µM, Pf growth 48h 10.4µM
Cc1cc(NC(=O)CN2C(=O)C(C)(C)c3ccccc32)ccc1Br	none (no result: Pf growth 96h, HCV inhibitor, Pf growth 48h)
CCOC(=O)c1cnc2ccc(OC)cc2c1NCCc1ccc(OC)c(OC)c1	HCMV antiviral inconclusive, Pf growth 96h inconclusive, HCV inhibitor 5µM, Pf growth 48h 2.6µM
Cn1c(=O)oc2cc(S(=O)(=O)NCCC(=O)Nc3ccc4c(c3)OCCO4)ccc21	none (no result: Pf growth 96h)
CCN1CCN(c2cc(=O)n(Cc3ccc(F)cc3)c(=O)[nH]2)CC1	none
Cn1c(=O)[nH]c(=O)c2c1nc(SCC(=O)O)n2Cc1ccccc1	none
Clc1ccc(C2[C@H]3CN(Cc4ccc(-c5ccccc5)cc4)[C@H](c4ccccc4)C34CC2(c2cccnc2)C4)cn1 (some centres not stated)	Pf growth 96h 2.33µM, Pf growth 48h 3.29µM (no result: HCMV antiviral, HCV inhibitor)
COc1ccc(NC(=O)C2CCN(c3cnccn3)CC2)cc1OC	none
CNC(=S)NNC(=O)COc1cccc(C)c1C	Pf growth 96h 8.28µM
CCOc1ccc(-n2c(Cc3ccccc3)nnc2SCc2nc(-c3cccs3)no2)cc1	none (no result: Pf growth 96h, HCV inhibitor, Pf growth 48h)
Cc1nc(C)c(-c2csc(N)n2)s1	Pf growth 96h 0.33µM
O=C(Cn1c(=O)nc(-c2ccccc2)c2ccccc21)N1CCN(c2ccc(F)cc2)CC1	none (no result: Pf growth 96h, HCV inhibitor, Pf growth 48h)
CCN(CC)S(=O)(=O)c1ccc2oc(SCC(=O)NC3CC3)nc2c1	none
CCC(C)n1c(=O)c(C(=O)Nc2ccccc2S(N)(=O)=O)c(O)c2ccccc21 (configuration not stated)	Pf growth 96h 9.3µM, HCV inhibitor inconclusive
CC(Oc1ccccc1)C(=O)N/N=C/c1ccccn1 (configuration not stated)	Pf growth 96h inconclusive
Cn1c(=O)c2c(-c3ccccc3Br)n(C(C)(C)C)cc2n(C)c1=O	none (no result: Pf growth 96h, HCV inhibitor, Pf growth 48h)
COc1ccc(CNS(=O)(=O)c2ccc(-c3cc(C(F)(F)F)on3)s2)cc1OC	none (no result: Pf growth 96h, HCV inhibitor, Pf growth 48h)
COc1ccc(NCc2nnc3n2CCCCC3)c(OC)c1	none (no result: Pf growth 96h, HCV inhibitor, Pf growth 48h)
COc1ccc(CC(=O)NC2CC(=O)N(c3cccc(F)c3)C2)cc1OC (configuration not stated)	none (no result: Pf growth 96h, HCV inhibitor, Pf growth 48h)
COc1ccc(/C=C/C2=CC(C)(C)NC(=S)N2)cc1	HCMV antiviral inconclusive, Pf growth 96h 9.3µM, HCV inhibitor inconclusive, Pf growth 48h inconclusive
COc1cccc(NC(=O)CSC2=Nc3ccccc3C3=NC(CC(=O)NCc4ccc5c(c4)OCO5)C(=O)N23)c1 (configuration not stated)	none (no result: Pf growth 96h, HCV inhibitor, Pf growth 48h)
